PLK1 PBD block: PLK1 (human) polo-box domain binding inhibition; P53350; Plk1 PBD binding of FITC phosphopeptide, fluorescence polarization; Potency, µM, inactives show max response, negative = inhibition, usual class: inhibitors; 2.8% of 360,000 active; also: series mostly up to about 57 µM; % is scaled to controls: 0 for no effect and ±100 for the full control effect; nearly all actives have a fitted effect of over 65% in size
ALOX12 inh: ALOX12 (human) lipoxygenase inhibition; P18054; purified 12hLO, xylenol orange hydroperoxide absorbance; Potency, µM (top dose mostly 108 µM), without a hit: at the top dose activity change, negative = inhibition, most hits filed as inhibitors; 1.1% of 580,000 active; AID 1671190; also: % is scaled to controls: 0 for no effect and ±100 for the full control effect
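Hydroperoxide product was detected by ferrous iron/xylenol orange as the 573 to 405 nm absorbance ratio. Arachidonic acid at 40 uM (final) was turned over for 30 min at room temperature by 150 nM human 12hLO, pH 7.0 Hepes buffer, after 15 min compound preincubation.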
JMJD2A Tudor inh: JMJD2A Tudor domain (human) inhibition. O75164. AlphaScreen JMJD2A-Tudor / H3K4me3 peptide binding. Potency, µM (doses to about 114 µM), without a hit: at the top dose activity change, negative = inhibition, actives largely listed as inhibitors. 4.4% of 390,000 active; also: % is scaled to controls: 0 for no effect and ±100 for the full control effect; nearly all actives have a fitted effect of over 50% in size
HP1b chromo inh: blocks HP1-beta chromodomain binding to methylated histone tails. P83916. AlphaScreen HP1-beta / biotin-H3K9me3 peptide binding. Potency, µM (series often up to 114 µM), inactives show at the top dose activity change, negative = inhibition, usual class: inhibitors. 0.56% of 390,000 active; also: nearly all actives have a fitted effect of over 70% in size
Target sequence (P83916 whole entry, looked up): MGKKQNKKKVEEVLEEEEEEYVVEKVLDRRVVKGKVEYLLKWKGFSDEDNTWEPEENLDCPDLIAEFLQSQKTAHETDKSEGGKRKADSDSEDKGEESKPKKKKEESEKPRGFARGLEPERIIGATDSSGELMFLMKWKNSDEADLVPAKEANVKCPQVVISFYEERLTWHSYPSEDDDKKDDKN
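AlphaScreen: HP1-beta (50 nM) preformed 30 min with biotin-H3(1-18)K9me3 peptide (50 nM) in PBS pH 7.4, 0.01% Tween-20. Compound added for 30 min at RT, then streptavidin donor/nickel chelate acceptor beads (10 ug/mL) for 30 min.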
G9a inh: inhibitors of human histone lysine methyltransferase G9a; AID 504332; Potency, µM (doses to about 102 µM), for inactives: at the highest dose activity, negative = inhibition, hits mostly inhibitors; 8.8% of 350,000 active; G9a H3K9 monomethylation, AlphaScreen, 2 h; also: % is scaled to controls: 0 for no effect and ±100 for the full control effect; nearly all actives have a fitted effect of over 75% in size
Target sequence (Q96KQ7 913-1193 limits assumed): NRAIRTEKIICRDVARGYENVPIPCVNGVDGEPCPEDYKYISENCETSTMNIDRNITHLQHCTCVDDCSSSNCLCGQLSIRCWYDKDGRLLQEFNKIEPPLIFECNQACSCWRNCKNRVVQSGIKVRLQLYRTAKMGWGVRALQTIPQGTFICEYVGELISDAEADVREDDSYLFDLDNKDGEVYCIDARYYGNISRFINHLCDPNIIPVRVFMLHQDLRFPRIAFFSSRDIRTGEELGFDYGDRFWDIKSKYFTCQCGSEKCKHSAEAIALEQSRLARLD
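AlphaScreen read-out: biotin-H3K9 peptide (500 nM) methylation by 20 nM enzyme with 20 uM SAM, 2 h at room temperature after 15 min compound preincubation; anti-monomethyl H3K9 antibody plus donor/acceptor beads, 10 min dark.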
BAZ2B inh: BAZ2B (human) inhibition. Potency, µM (titrated, usually from 114 µM), without a hit: at the highest dose activity change, negative = inhibition, usual class: inhibitors. 4.4% of 360,000 active. AID 504333. AlphaScreen BAZ2B-H3K14Ac peptide displacement; also: % is scaled to controls: 0 for no effect and ±100 for the full control effect; nearly all actives have a fitted effect of over 60% in size
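BAZ2B 50 nM plus b-H3(5-23)K14Ac 50 nM, PBS pH 7.4/0.01% Tween-20, 30 min RT; compound added (max 110 uM), 30 min RT; streptavidin donor/Ni-chelate acceptor beads 10 ug/mL final, 20 min dark; AlphaScreen read.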
* = called active by the depositor; ? = inconclusive; nt = not tested or not shown; [ ] = dose if it differs, or a comment. Only some compounds are listed: those with a hit (about 9% of all), similar ones and a draw of the others. Calls follow the shape of the dose curve; as a rule, active = well fitted curve in the direction sought with a large enough effect; inconclusive = small, poorly fitted or top-dose-only effect, or another doubt; inactive = no such curve, though single readings can be large; an effect the other way counts as inactive or inconclusive. Potency is read from the fitted curve at half-maximal effect.

SMILES	PLK1 PBD block	ALOX12 inh	JMJD2A Tudor inh	HP1b chromo inh	G9a inh	BAZ2B inh
CC(OC(=O)c1ccc(Cl)c([N+](=O)[O-])c1)C(=O)N1CCN(Cc2ccccc2)CC1 (configuration not stated)	-2%	178%	-33%	4%	-6%[12.7 µM]	-11%
COC(=O)c1ccc2[nH]c3c(c2c1)CC(C)CC3 (configuration not stated)	-4%	-25%	?	-15%	nt	25µM*
COc1cc(CN2CCN(Cc3ccco3)CC2)cc(OC)c1	-17%	?	0.79µM*	?	8.9µM*	25µM*
O=C(/C=C/c1ccc(Br)cc1)Nc1ccc(S(=O)(=O)Nc2ncccn2)cc1	-10%	-6%	-14%	33%	nt	89µM*
CCCCN(C)C(=O)C1CCN(CCCc2ccccc2)CC1	-6%	?	8.9µM*	?	?	56µM*
CC(NC(=O)/C(=C\c1ccco1)NC(=O)c1ccco1)C(=O)O (configuration not stated)	-6%	-5%	-5%	41%	35µM*	-3%
Oc1cccc(/C=N/NC(=S)Nc2cccnc2)c1O	0%	45µM*	20µM*	-13%	11µM*	5.6µM*
Cc1sc2nc(-c3cccnc3)[nH]c(=O)c2c1-c1ccccc1	12µM*	?	-17%	-12%	11µM*	nt
COc1ccc(S(=O)(=O)NC(C)CCc2ccccc2)cc1 (configuration not stated)	5.3µM*	-26%	?	-12%	51%	5%
COc1ccc(OC)c(C2C(C(=O)c3ccco3)=C(O)C(=O)N2CC2CCCO2)c1 (configuration not stated)	-6%	?	-7%	-9%	50µM*	?
Cc1ccc(S(=O)(=O)N2CCCCC2)cc1C(=O)NCC1CCCO1 (configuration not stated)	-5%	5%	2%	18%	19%	-2%
CCc1ccc(C2CC(c3cccc(Cl)c3)n3nc(N)nc3N2)cc1 (configuration not stated)	-11%	?	-16%	36%	2%	-4%
Cc1cc(C)nc(NS(=O)(=O)c2ccc(NC(=O)CSc3ncn[nH]3)cc2)n1	27µM*	-28%	?	-5%	-2%	-11%
O=C(Cn1cc(S(=O)(=O)Cc2ccccc2F)c2ccccc21)N1CCOCC1	-13%	189%	-12%	45%	22µM*	-18%
O=C(NCc1ccccc1)c1ccc(Cl)c(NC2=NC3CS(=O)(=O)CC3S2)c1 (configuration not stated)	-14%	4%	-6%	26%	-15%	-27%
CCOC(=O)c1cnn(-c2ncnc3sc(C)c(C)c23)c1N	-14%	0%	-11%	17%	1%	-7%
S=C(NN=C1CCC(c2ccccc2)CC1)NC1CCCCC1 (configuration not stated)	nt	35µM*	nt	nt	nt	nt
COc1ccc(/C=C2\C(=O)ON=C2c2ccccc2)cc1OC	3µM*	7.1µM*	-11%	46%	?	2%
C=CCC1CCC/C(=N\NS(=O)(=O)c2ccc(C)cc2)C1 (configuration not stated)	-22%	?	-6%	37%	25µM*	-4%
COc1ccc(C(=O)O)cc1NC(=S)NC(=O)/C=C/c1ccc(C(C)C)cc1	?	0%	79µM*	6%	?	50µM*
S=C(NCc1ccccc1)Nc1ccc2ccccc2c1	-8%	?	-27%	16%	11%	-27%
CCCCCn1nc(C(=O)Nc2nc(-c3ccccn3)cs2)c2ccccc2c1=O	nt	28%	nt	nt	nt	nt
COc1cccc(/C=N/Nc2cc(N3CCOCC3)ncn2)c1O	1%	-5%	45µM*	37%	45%	2.8µM*
Cc1ccccc1N(C(=O)c1ccco1)C(C(=O)NC1CCCC1)c1cccnc1 (configuration not stated)	-5%	-15%	-7%	27%	9%	-2%
CC1CCN(C(=S)c2ccccc2O)CC1	15µM*	?	?	?	?	-1%
SMILES	PLK1 PBD block	ALOX12 inh	JMJD2A Tudor inh	HP1b chromo inh	G9a inh	BAZ2B inh
COc1ccc(NC2CCCN(C(=O)c3ccc(OC)o3)C2)cc1 (configuration not stated)	-8%	32%	-32%	8%	nt	?
CC(=O)Nc1ccc(N2C(=O)C(=O)/C(=C(/O)c3ccc(Cl)cc3)C2c2ccc(Cl)cc2)cc1 (configuration not stated)	nt	17%	nt	nt	nt	nt
Nc1ccccc1C#CC(=O)c1ccccc1	8.4µM*	-9%	-6%	45%	-14%	11%
CNCCCOc1ccc2c(c1)CCC2	-9%	-42%	22µM*	-37%	50µM*	50µM*
COc1ccc2nc(CCN(C)C(=O)C3CCC(=O)N(Cc4cccc(F)c4)C3)[nH]c2c1 (configuration not stated)	?	10%	-31%	19%	7%	50µM*
COc1ccc(/C=C(\NC(=O)c2ccccc2)C(=O)OC[C@@H]2CCC[N+]3(C)CCCCC23)cc1OC (some centres not stated)	-18%	?	16µM*	?	-17%[59 µM]	-11%
CCOC(=O)c1[nH]c(COC(=O)CCOc2ccccc2OC)c(C(=O)OCC)c1C	2%	-29%	6%	54%	?	8%
COc1ccc(-c2oc(NC(=O)c3ccc(C)cc3)c(C#N)c2-c2ccc(OC)cc2)cc1	-6%	-23%	-33%	0%	?	-31%
CS(=O)(=O)c1cc([N+](=O)[O-])c(Sc2nc3ccccc3[nH]2)c([N+](=O)[O-])c1	1.5µM*	?	?	?	?	-29%

High-throughput results as filed in PubChem.
